Source: PubChem BioAssay
Hits are enriched below; roughly 2.6% of the tested compounds scored in any of these assays.
Jurkat NFkB inh = inhibitors of the PMA/ionomycin-induced NF-kB reporter in Jurkat cells | PMA/ionomycin-induced NF-kB luciferase reporter, luminescence | inhibition, % at 4 µM | actives 0.53% (n = 330,000) | AID 435003; in the data active = inhibition above about 50%
H9c2 protect = protects H9c2 cardiomyocytes from peroxide injury; H2O2 injury protection, ATPLite, 2 h; protection from H2O2 cell death, % at 20 µM; actives 0.63% (n = 360,000); AID 588492;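 active = compounds giving at least 50% protection of heart cells from peroxide-induced death in the single-dose screen, raw or plate-pattern-corrected value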;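 note: 0% = DMSO wells with peroxide and 100% = DMSO wells without peroxide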
H9c2 TAG inh = reduces triacylglycerol accumulation in H9c2 cells; AID 651582; inhibition, % at 12.5 µM; actives 0.66% (n = 230,000); Nile Red lipid (TAG) fluorescence; cells loaded with 200 µM oleic acid;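 active = pattern-corrected inhibition of lipid staining of at least 50% with the nuclear-stain viability signal not falling by more than 50%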;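 note: 0% = DMSO wells and 100% = triacsin C control wells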
Gli-Sufu block = blocks Gli-Sufu signaling in a luciferase reporter; Sufu-KO-LIGHT fibroblasts, Gli luciferase reporter luminescence; inhibition, % at 5 µM; actives 0.74% (n = 340,000); AID 588413;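 active = inhibition above about 55%, limit read from the data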;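 note: 0% = DMSO-treated cells and 100% = wells with medium but no cells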
697 NFkB inh = inhibitors of the PMA/ionomycin-induced NF-kB reporter in 697 B cells. 697 B-cell NF-kB luciferase reporter, 16 h. inhibition, % at 4 µM. actives 0.33% (n = 330,000); in the data active = inhibition above about 35%
NR2F2 inh = blocks human COUP-TFII nuclear receptor | HEK293T NGFI-A luciferase reporter, luminescence | inhibition, % at 8.6 µM | actives 0.7% (n = 370,000);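 active = inhibition above a per-plate cutoff, mean inhibition of test wells between control levels plus 3 SD, cut at about 38% in these data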;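 note: cells cotransfected with COUP-TFII expression vector driving the NGFI-A reporter; 0% = median of COUP-TF2 test wells and 100% = reporter-only cells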
Target sequence (P24468 whole entry, looked up): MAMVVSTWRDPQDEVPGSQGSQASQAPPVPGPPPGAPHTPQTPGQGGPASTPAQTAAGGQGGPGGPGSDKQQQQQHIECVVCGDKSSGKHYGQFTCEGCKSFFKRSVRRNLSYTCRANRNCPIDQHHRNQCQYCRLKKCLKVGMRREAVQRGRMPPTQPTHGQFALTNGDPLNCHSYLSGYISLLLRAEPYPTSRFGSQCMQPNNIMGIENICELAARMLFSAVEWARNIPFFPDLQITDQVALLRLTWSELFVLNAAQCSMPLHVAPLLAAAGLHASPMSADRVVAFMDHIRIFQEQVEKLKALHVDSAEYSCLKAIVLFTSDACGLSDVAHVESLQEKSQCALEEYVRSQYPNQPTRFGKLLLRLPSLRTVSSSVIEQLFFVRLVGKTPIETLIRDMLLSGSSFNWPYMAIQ
697 NFkB conf = inhibitors of the PMA/ionomycin-induced NF-kB reporter in 697 B cells, retest | shares compounds with 697 NFkB inh | 697 B-cell NF-kB luciferase, 16 h | inhibition, % at 4 µM | actives 35% (n = 2,000); in the data active = inhibition mostly above about 28%, no sharp cut-off; inactive = mostly below about 22%
Gli antag conf = confirmation of Gli-SUFU pathway antagonists; Sufu-KO-LIGHT cells, Gli luciferase reporter, luminescence; inhibition, % at 5 µM; shares compounds with Gli-Sufu block; actives 40% (n = 2,500);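 active = mean inhibition at 5 µM reaching about 45%, limit read from the data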;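 note: plate controls were DMSO-treated cells for no effect and wells lacking cells for full effect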
Gli cytotox = cytotoxicity counter-screen for Gli-SUFU antagonists; cytotoxicity, % at 5 µM; shares compounds with Gli-Sufu block; AID 651994; actives 32% (n = 2,500); Sufu-KO-LIGHT cells cytotoxicity, ATP luminescence;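 active = mean cytotoxicity at 5 µM above about 25%, limit read from the data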;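 note: cells exposed to compound overnight for roughly 16 to 18 hours; plate controls were DMSO wells with cells for no effect and medium without cells for full effect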
Wnt3a cs = counter-screen for Gli-SUFU antagonists: Wnt3a reporter inhibition. shares compounds with Gli-Sufu block. Wnt-LIGHT cells, Wnt3a-driven luciferase reporter, luminescence. inhibition, % at 6.25 µM. actives 20% (n = 2,500);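 active = mean inhibition above about 25%, limit read from the data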
Gal4-VP16 ctr = VP16 inhibition counter-screen for COUP-TFII; shares compounds with NR2F2 inh; HEK293 Gal4-VP16 luciferase reporter, luminescence; inhibition, % at 8.5 µM; actives 25% (n = 2,500); AID 687007; in the data active = inhibition above about 13%
NR2F2 inh conf = confirmation of human COUP-TFII (NR2F2) inhibitors. shares compounds with NR2F2 inh. actives 45% (n = 2,500). HEK293 NGFI-A luciferase reporter, luminescence. inhibition, % at 8.5 µM. AID 687008;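 active = mean inhibition over three repeats above a set limit taken from the earlier primary screen, cut at about 38% in these data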;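 note: 100% = cells given the luciferase reporter alone without the COUP-TF2 vector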
The depositor's hits bear a star; i = inactive; . = no result shown.

SMILES	Jurkat NFkB inh	H9c2 protect	H9c2 TAG inh	Gli-Sufu block	697 NFkB inh	NR2F2 inh	697 NFkB conf	Gal4-VP16 ctr	NR2F2 inh conf	others
CC1CC1C(=O)N1CCC(Oc2cccnc2)CC1 (stereo not drawn)	.	.	.	.	.	2.5	.	.	.
Cc1csc(NC(=O)CCc2c(C)nc3cc(-c4ccc(Cl)cc4)nn3c2C)n1	40.6	37.1	9.8	4.1	42.5*	48.7*	42.5*	-15.3	36.5
c1ccc(-c2csc3ncnc(NCC4COc5ccccc5O4)c23)cc1 (stereo not drawn)	.	-17.2	.	84.5*	.	65.2*	.	15.9*	82.5*	Gli antag conf=88.4*;Gli cytotox=45.0*;Wnt3a cs=26.2*
CCOc1ccc(OCc2ccc(C(=O)NN=Cc3ccc[nH]3)cc2)cc1	-16.0	-1.3	60.3*	79.5*	-87.2	73.0*	.	-4.5	70.5*	Gli antag conf=79.8*;Gli cytotox=17.7;Wnt3a cs=-20.5
CCCOc1ccc(/C=N/Nc2ccccc2[N+](=O)[O-])c(O)c1	-62.0	-4.6	.	30.1	-283.6	44.1*	-48.2	-47.9	46.5*
COC(=O)C[C@H]1CC[C@H]2[C@H](COc3ccc(NS(=O)(=O)c4cccc(F)c4)cc3C(=O)N2C)O1	.	.	.	.	.	-10.8	.	.	.
Cc1nn(C)c(C)c1CN(C)S(=O)(=O)c1ccc2ccccc2c1	47.1	-20.7	-79.2	74.7*	81.9*	61.4*	72.3*	2.4	66.1*	Gli antag conf=78.2*;Gli cytotox=28.1*;Wnt3a cs=36.5*
Cc1ccc(C(=O)NNC(=O)CCCN2C(=O)/C(=C/c3ccccc3Cl)SC2=S)cc1	18.7	-1.9	.	5.0	44.1*	47.0*	40.8*	31.6*	32.8
CCOc1ccc(-c2noc(CCC(=O)O)n2)cc1	27.3	-6.3	7.8	28.4	62.1*	81.8*	49.5*	66.2*	57.0*
CC(C)CC(=O)c1c(O)cc(O)c2c1OC1=C(C(=O)C(C)(C)C(=O)C1(C)C)C2CC(C)C (stereo not drawn)	.	.	.	.	.	-6.5	.	.	.
CCc1nc2ccccc2c(NC(=O)CN2CCC(C)CC2)c1C	2.0	8.2	-7.9	50.5	-21.1	2.4	.	.	.	Gli antag conf=18.3;Gli cytotox=8.3;Wnt3a cs=-3.1
CC(C)(C)c1ccc(-c2cc(-c3ccccc3O)[nH]n2)cc1	-97.0	-15.3	-11.3	31.6	-368.4	37.4*	-220.3	1.7	50.9*
O=C(NCc1ccccn1)c1cc(-c2ccc(-c3ccccc3)cc2)nc2ccccc12	-53.4	-20.8	.	-52.6	i	-53.0	i	.	.
CN(C(=O)c1ccc(NC(=O)Cc2cccc(NC(=O)C3CCCN(C(=O)CCc4ccccc4)C3)c2)cc1)C1CCCC1 (stereo not drawn)	-0.7	-7.2	-6.4	0.3	-23.9	23.1	.	.	.
CCCCN1CN2Cc3ccccc3C2CS1(=O)=O (stereo not drawn)	.	.	.	.	.	-7.7	.	.	.
CC(=O)N1CCN(C(=O)CN2C(=O)NC(C)(c3ccc4ccccc4c3)C2=O)CC1 (stereo not drawn)	-1.5	8.3	11.6	-0.7	9.7	1.7	.	.	.
COc1ccc(S(=O)(=O)N2CCN(Cc3cccc(OC)c3)CC2)cc1	15.6	-3.0	-16.5	62.1*	10.1	7.8	.	.	.	Gli antag conf=22.6;Gli cytotox=-3.3;Wnt3a cs=8.1
COc1cc(OC)cc(-c2cc3nc(C)c(CCC(=O)NCc4ccccc4)c(C)n3n2)c1	13.5	5.0	7.5	19.3	38.2*	58.4*	44.6*	28.6*	47.1*
O=C(CCCN1C(=O)/C(=C/c2ccccc2Cl)SC1=S)Nc1ccccn1	11.6	-0.1	.	8.7	45.8*	40.5*	67.8*	6.2	25.2
